The nature of assay [1]: ATG_GRE_CIS: Attagene CIS-FACTORIAL HepG2 Assay for human Glucocorticoid Response Elements (GRE) (AID 2282947). The conditions noted are these: HepG2 GRE cis-reporter, Attagene multiplex mRNA; actives raise or lower the signal. The method, boiled down:
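Transiently transfected HepG2 cells carrying GRE cis-reporter units (endogenous TF activity) dosed 24 h; reporter mRNA quantified by RT-PCR, 6-FAM labelling, HpaI digestion and capillary electrophoresis. Bidirectional fit versus DMSO baseline.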

A short description of assay [2]: ATG_ISRE_CIS: Attagene CIS-FACTORIAL HepG2 Assay for human Interferon Regulatory Factor 1 (IRF1) binding to an Interferon-Stimulated Response Element (ISRE) (AID 2282948). Conditions: HepG2 ISRE cis-reporter (Attagene), mRNA transcription readout; actives raise or lower the signal. In short, it runs like this: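 Transiently transfected HepG2 cells carrying cis-element reporter units, dosed 24 hours. Reporter mRNA quantified by RT-PCR, fluorescent primer extension, HpaI digestion and capillary electrophoresis. Bidirectional fitting relative to DMSO.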

The nature of assay [3]: ATG_M_32_CIS: Attagene CIS-FACTORIAL HepG2 Assay for M32 Transcription Factor (Internal Marker) (AID 2282949).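 Further: background control marker of the multiplexed CIS panel rather than a real target.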 Conditions: HepG2 Attagene cis-factorial M32 reporter, mRNA; actives raise or lower the signal. In short, it runs like this:
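HepG2 cells transiently transfected with multiplexed cis-regulated reporter units, dosed 24 h. Reporter mRNA quantified by RT-PCR, 6-FAM labelling, HpaI digestion and capillary electrophoresis; bidirectional fit vs DMSO.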

Assay [4] can be described thus: ATG_M_06_CIS: Attagene CIS-FACTORIAL HepG2 Assay for M06 Transcription Factor (Internal Marker) (AID 2282950). The conditions noted are these: HepG2 Attagene CIS-FACTORIAL M06 internal marker reporter; actives raise or lower the signal. In short, it runs like this:
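One of many multiplexed endpoints: HepG2 reporter mRNA after 24 h dosing, detected by RT-PCR and capillary electrophoresis fluorescence; gain or loss of signal analysed against DMSO.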

Assay [5] has as its target Hypoxia-inducible factor 1-alpha (Homo sapiens) (UniProt Q16665). Nature of the assay: ATG_HIF1a_CIS: Attagene CIS-FACTORIAL HepG2 Assay for human Hypoxia Inducible Factor 1 (HIF1A) (AID 2282951). Conditions: HepG2 Attagene cis-factorial HIF1a reporter transcription; actives raise or lower the signal. The method, boiled down: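 Measures endogenous transcription-factor activity through cis-regulated reporter mRNA in HepG2. Cells dosed 24 h; transcripts quantified by RT-PCR with 6-FAM-labelled products separated by capillary electrophoresis; DMSO serves as negative control.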

Assay [6] deals with Hepatocyte nuclear factor 6 (Homo sapiens) (UniProt Q9UBC0). The assay is described as follows: ATG_HNF6_CIS: Attagene CIS-FACTORIAL HepG2 Assay for human Hepatocyte Nuclear Factor 6 (HNF6) (AID 2282952). Conditions: HepG2 Attagene cis-factorial HNF6 reporter transcription; actives raise or lower the signal. In short, it runs like this: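 HepG2, transient MRTU transfection (cis promoters); 24 h chemical exposure; total RNA → oligo(dT) RT → PCR → 6-FAM labelling → HpaI cut → CE; bidirectional fit vs DMSO.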

Assay [7] in a line: ATG_MRE_CIS: Attagene CIS-FACTORIAL HepG2 Assay for human Metal Responsive Element (MRE) (AID 2282954). Conditions: HepG2 MRE cis-reporter transcription, Attagene multiplex; actives raise or lower the signal. In short, it runs like this: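 HepG2 cells transiently transfected with cis-element-driven reporter units; mRNA measured 24 h after dosing. Reporter transcripts quantified by RT-PCR, FAM labelling, HpaI digestion and capillary electrophoresis; bidirectional fit versus DMSO.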

Assay [8] is described as follows: ATG_PBREM_CIS: Attagene CIS-FACTORIAL HepG2 Assay for human Phenobarbital-responsive Enhancer Module (PBREM) (AID 2282955). The conditions noted are these: HepG2 PBREM cis-reporter, Attagene multiplexed transcription; actives raise or lower the signal. The method, boiled down:
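Fluorescence of labelled reporter cDNA fragments, resolved by capillary electrophoresis, gives mRNA induction in transfected HepG2 cells treated for 24 h; DMSO serves as negative control and baseline.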

Assay [9] deals with Paired box protein Pax-6 (Homo sapiens) (UniProt P26367). Nature of the assay: ATG_Pax6_CIS: Attagene CIS-FACTORIAL HepG2 Assay for human Paired Box 6 (PAX6) (AID 2282956). Conditions: HepG2 CIS-FACTORIAL PAX6 reporter transcription, RNA readout; actives raise or lower the signal. The method, boiled down:
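HepG2 cells transiently transfected with cis-promoter-driven multiplexed reporter units sensing endogenous transcription factor activity; 24 h chemical exposure. Reporter mRNA quantified by RT-PCR, 6-FAM labelling, HpaI digestion and capillary electrophoresis; bidirectional fit versus DMSO baseline.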

The nature of assay [10]: ATG_PXRE_CIS: Attagene CIS-FACTORIAL HepG2 Assay for human Pregnane X Receptor Element (PXRE) (AID 2282957). The conditions noted are these: HepG2 Attagene CIS-FACTORIAL PXRE reporter, mRNA; actives raise or lower the signal. In short, it runs like this:
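Transfect HepG2 with MRTUs (cis promoter elements); dose chemical, incubate 24 h; isolate RNA, RT with oligo(dT), PCR, 6-FAM label, HpaI cut, CE. Gain/loss fit vs DMSO.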

Assay [11] is described as follows: ATG_PPRE_CIS: Attagene CIS-FACTORIAL HepG2 Assay for human Peroxisome Proliferator-activated Response Element (PPRE) (AID 2282958). The conditions noted are these: HepG2 PPRE cis-element reporter, Attagene transcription factor profiling; actives raise or lower the signal. In short, it runs like this:
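Cells are first transfected transiently with the multiplexed reporter library, then dosed for 24 h. Total RNA is reverse-transcribed, amplified, fluorescently end-labeled and HpaI-cut before capillary electrophoresis; activity is fitted bidirectionally against DMSO controls.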

The nature of assay [12]: ATG_RORE_CIS: Attagene CIS-FACTORIAL HepG2 Assay for human RAR-related Orphan Receptor Element (RORE) (AID 2282959). The conditions noted are these: HepG2 Attagene cis-factorial RORE reporter, mRNA; actives raise or lower the signal. In short, it runs like this:
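Cells were HepG2 carrying transfected cis-regulated reporter constructs, dosed for 24 hours. Total RNA was reverse-transcribed and reporter cDNA amplified, fluorescently labeled and sized by capillary electrophoresis. Activity was fitted bidirectionally relative to DMSO.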

Assay [13] can be described thus: ATG_Sox_CIS: Attagene CIS-FACTORIAL HepG2 Assay for human SRY-box transcription factor (SOX) (AID 2282960). The conditions noted are these: HepG2 Attagene cis-factorial SOX reporter, mRNA; actives raise or lower the signal. The method, boiled down: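 Transient MRTU transfection of HepG2; 24 h compound incubation; TriZol RNA, oligo(dT) RT, PCR, 6-FAM primer extension, HpaI cut, CE. Bidirectional fit, DMSO = baseline.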

The target of assay [14] is Transcription factor Sp1 (Homo sapiens) (UniProt P08047). Nature of the assay: ATG_Sp1_CIS: Attagene CIS-FACTORIAL HepG2 Assay for human Specificity Protein 1 (Sp1) (AID 2282961). The conditions noted are these: HepG2 Sp1 cis-reporter transcription, actives raise or lower the signal. The method, boiled down:
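Endogenous Sp1 activity was gauged in human liver HepG2 cells bearing transfected reporter units under a cis-regulating promoter. After 24 h dosing, reporter mRNA was quantified by RT-PCR with capillary electrophoresis, and activity fitted bidirectionally versus DMSO.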

For assay [15], the target named is Signal transducer and activator of transcription 3 (Homo sapiens) (UniProt P40763). The assay is described as follows: ATG_STAT3_CIS: Attagene CIS-FACTORIAL HepG2 Assay for human Signal Transducer and Activator of Transcription 3 (STAT3) (AID 2282963). Conditions: HepG2, Attagene cis-factorial STAT3 reporter transcription; actives raise or lower the signal. The method, boiled down: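 HepG2 cells transiently transfected with multiple cis-element-driven reporter units report endogenous transcription factor activity. After 24 h compound exposure, reporter mRNA is measured by RT-PCR, 6-FAM labelling, HpaI digestion and capillary electrophoresis. Fitted bidirectionally versus DMSO.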

A short description of assay [16]: ATG_TA_CIS: Attagene CIS-FACTORIAL HepG2 Assay for human TA Basal Promoter (AID 2282964). Conditions: HepG2 Attagene CIS-factorial TA basal promoter reporter; actives raise or lower the signal. In short, it runs like this:
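Transient MRTU transfection of HepG2 preceded 24 h compound exposure. Reporter mRNA levels were then read by RT-PCR with capillary electrophoresis, and this background-control endpoint was fitted bidirectionally to DMSO.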

A short description of assay [17]: ATG_TCF_b_cat_CIS: Attagene CIS-FACTORIAL HepG2 Assay for human T-Cell-Factor with beta-catenin (TCF/b-cat) (AID 2282965). The conditions noted are these: HepG2 TCF/beta-catenin cis-reporter transcription, actives raise or lower the signal. The method, boiled down: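 HepG2 cells transiently transfected with cis-promoter-driven multiplexed reporter units; reporter mRNA measured 24 h after dosing by RT-PCR, FAM labelling, HpaI digestion and capillary electrophoresis. Bidirectional fitting relative to DMSO baseline.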

The nature of assay [18]: ATG_TAL_CIS: Attagene CIS-FACTORIAL HepG2 Assay for human TAL Basal Promoter (AID 2282966).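 Further: background control endpoint measuring basal TAL promoter reporter mRNA not a specific factor.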 The conditions noted are these: HepG2 Attagene cis-factorial TAL promoter reporter; actives raise or lower the signal. The method, boiled down:
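Fluorescence of labelled reporter cDNA fragments, resolved by capillary electrophoresis, gave the readout. Human HepG2 liver cells carried transiently transfected cis-element reporter units and were treated for 24 hours; activity was fitted bidirectionally against DMSO.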

Assay [19] concerns the target Heat shock factor protein 1 (Homo sapiens) (UniProt Q00613). The assay is described as follows: ATG_HSE_CIS: Attagene CIS-FACTORIAL HepG2 Assay for human Heat Shock Transcription Factor 1 (HSE) (AID 2282953). The conditions noted are these: HepG2 HSE cis-reporter, Attagene RNA transcription; actives raise or lower the signal. In short, it runs like this:
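Using HepG2 with transfected cis-driven reporter constructs, compound effects on endogenous factor activity are scored as reporter mRNA change at 24 h. Detection: RT-PCR, HpaI digestion, capillary electrophoresis; bidirectional fitting to DMSO.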

The nature of assay [20]: ATG_SREBP_CIS: Attagene CIS-FACTORIAL HepG2 Assay for human Sterol Regulatory Element Binding (SREBP) (AID 2282962). The conditions noted are these: HepG2 Attagene cis-factorial SREBP reporter, mRNA; actives raise or lower the signal. In short, it runs like this:
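HepG2 cells transiently transfected with multiplexed cis-promoter reporter units sensing endogenous transcription factors; reporter mRNA measured 24 h after dosing by RT-PCR, 6-FAM labeling, HpaI digestion and capillary electrophoresis. Bidirectional fit versus DMSO.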

The source of these data is PubChem BioAssay (EPA / NIEHS).

Broadly, the AC50 is the concentration at which the activity in the assay is half-maximal.

Values joined by “and” are separate entries in the source; they are usually repeats but may differ in a detail not shown here. Equal values may be shown once. Active and inactive are the calls of the source. How the source made its calls: active means hit-call score of the fitted dose curve at least 0.9, where 1 is the maximum; inactive means score below 0.9.

Transcription factor Sp1 (Homo sapiens), sequence (P08047 whole entry, looked up): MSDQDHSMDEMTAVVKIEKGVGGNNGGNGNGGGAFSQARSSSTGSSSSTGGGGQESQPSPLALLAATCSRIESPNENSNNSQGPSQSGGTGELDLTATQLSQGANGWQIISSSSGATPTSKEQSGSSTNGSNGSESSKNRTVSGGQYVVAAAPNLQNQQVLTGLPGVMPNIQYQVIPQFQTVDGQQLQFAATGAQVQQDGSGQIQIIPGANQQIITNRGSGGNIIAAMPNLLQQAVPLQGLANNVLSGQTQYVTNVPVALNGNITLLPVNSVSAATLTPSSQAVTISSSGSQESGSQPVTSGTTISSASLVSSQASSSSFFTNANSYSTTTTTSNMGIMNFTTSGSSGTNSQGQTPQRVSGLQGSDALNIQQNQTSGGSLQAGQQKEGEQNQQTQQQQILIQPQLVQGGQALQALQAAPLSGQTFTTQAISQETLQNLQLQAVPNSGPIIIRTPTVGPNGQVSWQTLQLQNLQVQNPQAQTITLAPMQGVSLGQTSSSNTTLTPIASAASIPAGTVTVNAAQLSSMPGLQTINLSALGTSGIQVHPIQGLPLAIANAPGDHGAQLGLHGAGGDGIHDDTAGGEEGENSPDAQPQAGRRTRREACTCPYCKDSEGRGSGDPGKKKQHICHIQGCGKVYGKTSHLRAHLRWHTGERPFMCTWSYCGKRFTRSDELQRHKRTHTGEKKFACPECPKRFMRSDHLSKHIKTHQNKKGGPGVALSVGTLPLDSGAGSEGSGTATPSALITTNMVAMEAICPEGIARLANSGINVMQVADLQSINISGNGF
Hepatocyte nuclear factor 6 (Homo sapiens), sequence (Q9UBC0 whole entry, looked up): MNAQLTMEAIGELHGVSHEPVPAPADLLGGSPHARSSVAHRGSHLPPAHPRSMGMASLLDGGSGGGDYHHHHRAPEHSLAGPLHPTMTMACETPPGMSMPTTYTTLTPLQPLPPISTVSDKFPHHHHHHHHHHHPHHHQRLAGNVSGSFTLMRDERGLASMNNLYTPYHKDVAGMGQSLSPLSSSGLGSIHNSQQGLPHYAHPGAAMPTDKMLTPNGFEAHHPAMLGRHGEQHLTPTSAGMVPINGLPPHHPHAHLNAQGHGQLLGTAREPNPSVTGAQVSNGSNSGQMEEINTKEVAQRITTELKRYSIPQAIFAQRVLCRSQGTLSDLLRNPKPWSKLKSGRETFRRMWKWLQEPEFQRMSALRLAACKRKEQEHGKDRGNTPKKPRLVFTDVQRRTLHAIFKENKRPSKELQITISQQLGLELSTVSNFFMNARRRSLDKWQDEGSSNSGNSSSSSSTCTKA
Paired box protein Pax-6 (Homo sapiens), sequence (P26367 whole entry, looked up): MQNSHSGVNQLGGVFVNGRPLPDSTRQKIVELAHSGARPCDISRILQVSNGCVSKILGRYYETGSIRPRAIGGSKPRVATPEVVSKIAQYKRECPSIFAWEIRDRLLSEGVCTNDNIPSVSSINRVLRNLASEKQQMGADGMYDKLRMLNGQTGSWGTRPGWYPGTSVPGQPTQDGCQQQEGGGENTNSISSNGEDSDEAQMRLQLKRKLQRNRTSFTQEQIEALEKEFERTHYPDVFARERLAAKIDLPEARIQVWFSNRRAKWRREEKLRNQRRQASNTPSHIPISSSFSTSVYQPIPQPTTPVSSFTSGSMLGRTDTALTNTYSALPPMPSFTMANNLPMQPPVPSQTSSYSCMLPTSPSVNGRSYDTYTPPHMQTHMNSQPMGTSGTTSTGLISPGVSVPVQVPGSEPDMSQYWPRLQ
Heat shock factor protein 1 (Homo sapiens), sequence (Q00613 whole entry, looked up): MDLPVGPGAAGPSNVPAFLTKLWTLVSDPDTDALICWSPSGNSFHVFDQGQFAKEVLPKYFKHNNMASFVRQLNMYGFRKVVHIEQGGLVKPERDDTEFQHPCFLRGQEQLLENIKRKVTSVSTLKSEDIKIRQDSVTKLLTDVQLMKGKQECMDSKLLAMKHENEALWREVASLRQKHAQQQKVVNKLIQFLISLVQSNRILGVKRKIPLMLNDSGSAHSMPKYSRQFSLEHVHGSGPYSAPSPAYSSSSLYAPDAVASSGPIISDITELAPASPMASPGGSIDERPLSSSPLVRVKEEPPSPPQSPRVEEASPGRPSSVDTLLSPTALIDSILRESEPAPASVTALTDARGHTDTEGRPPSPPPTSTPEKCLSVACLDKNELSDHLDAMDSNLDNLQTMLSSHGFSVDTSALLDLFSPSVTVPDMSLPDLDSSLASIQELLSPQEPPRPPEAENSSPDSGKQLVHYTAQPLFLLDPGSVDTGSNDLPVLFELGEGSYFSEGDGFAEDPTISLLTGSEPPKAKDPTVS
Hypoxia-inducible factor 1-alpha (Homo sapiens), sequence (Q16665 whole entry, looked up): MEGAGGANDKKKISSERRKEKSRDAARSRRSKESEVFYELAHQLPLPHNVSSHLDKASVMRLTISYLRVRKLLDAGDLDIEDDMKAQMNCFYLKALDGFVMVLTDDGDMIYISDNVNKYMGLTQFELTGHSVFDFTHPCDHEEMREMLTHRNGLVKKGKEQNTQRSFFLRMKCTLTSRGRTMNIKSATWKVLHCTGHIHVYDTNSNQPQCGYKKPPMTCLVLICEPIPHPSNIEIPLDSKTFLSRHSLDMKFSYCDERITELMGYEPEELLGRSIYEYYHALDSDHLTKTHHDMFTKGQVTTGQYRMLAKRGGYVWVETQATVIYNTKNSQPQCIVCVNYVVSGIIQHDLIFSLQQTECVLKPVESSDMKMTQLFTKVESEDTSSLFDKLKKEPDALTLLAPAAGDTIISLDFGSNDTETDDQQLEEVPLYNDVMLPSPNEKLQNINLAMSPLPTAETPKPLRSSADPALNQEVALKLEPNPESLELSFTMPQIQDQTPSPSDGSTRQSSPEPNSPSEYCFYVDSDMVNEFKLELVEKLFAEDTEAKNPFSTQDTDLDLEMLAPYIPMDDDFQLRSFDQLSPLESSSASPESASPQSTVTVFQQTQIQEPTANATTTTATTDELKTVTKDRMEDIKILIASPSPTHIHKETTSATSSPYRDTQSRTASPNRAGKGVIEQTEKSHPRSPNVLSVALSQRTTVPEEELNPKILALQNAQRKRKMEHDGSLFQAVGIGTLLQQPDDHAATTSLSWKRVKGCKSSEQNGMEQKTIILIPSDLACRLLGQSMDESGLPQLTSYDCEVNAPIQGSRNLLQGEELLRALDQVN
Signal transducer and activator of transcription 3 (Homo sapiens), sequence (P40763 whole entry, looked up): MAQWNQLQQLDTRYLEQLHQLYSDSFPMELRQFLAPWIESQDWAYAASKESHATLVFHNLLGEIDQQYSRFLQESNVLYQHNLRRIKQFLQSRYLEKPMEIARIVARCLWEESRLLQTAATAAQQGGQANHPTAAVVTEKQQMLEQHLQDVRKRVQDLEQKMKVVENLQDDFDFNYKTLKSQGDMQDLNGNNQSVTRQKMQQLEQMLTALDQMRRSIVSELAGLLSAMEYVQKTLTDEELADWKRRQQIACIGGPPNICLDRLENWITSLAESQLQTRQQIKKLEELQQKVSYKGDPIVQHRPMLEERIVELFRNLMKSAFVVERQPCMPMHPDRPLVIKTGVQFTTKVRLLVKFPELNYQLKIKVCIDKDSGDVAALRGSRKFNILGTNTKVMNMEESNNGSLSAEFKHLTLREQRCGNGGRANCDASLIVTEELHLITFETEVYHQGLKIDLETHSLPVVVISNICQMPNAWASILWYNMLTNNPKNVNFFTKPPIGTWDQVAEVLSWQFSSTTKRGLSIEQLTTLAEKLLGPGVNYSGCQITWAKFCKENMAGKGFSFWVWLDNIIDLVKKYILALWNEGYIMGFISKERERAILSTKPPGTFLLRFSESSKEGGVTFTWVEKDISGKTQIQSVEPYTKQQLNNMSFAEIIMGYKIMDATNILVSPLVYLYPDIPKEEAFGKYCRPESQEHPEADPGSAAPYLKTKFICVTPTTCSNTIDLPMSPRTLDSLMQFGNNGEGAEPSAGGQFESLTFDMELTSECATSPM

Regarding `CCOC(=O)C(C)Oc1ccc(Oc2cnc3cc(Cl)ccc3n2)cc1` (stereo unspecified), the compound was called inactive in [1], in assay [2], in assay [3], in assay [4], in assay [5] and in assay [6]. In addition, the outcome in assay [7], in [8], in assay [9], in assay [11], in assay [12] and in assay [13] was inactive. The outcome in [14], in [15], in assay [16], in assay [17] and in assay [18] was inactive. The AC50 in [10] is 35.1 µM (active).

With `O=C(O)c1ccccc1`, the result in [2], in assay [3], in assay [4], in assay [5], in assay [6] and in assay [7] was inactive. The outcome in [8], in assay [9], in assay [10], in assay [12], in [13] and in assay [14] was inactive. The compound was called inactive in assay [15], in assay [16], in assay [17] and in [18].

`CCC(C)OC(=O)N1CCCCC1CCO` (stereo unspecified): the compound was called inactive in assay [2], in [3], in assay [4], in assay [5], in assay [6] and in assay [19]. In addition, the result in assay [7], in assay [8], in assay [9], in [11], in assay [12] and in [13] was inactive. Moreover, the call in assay [14], in assay [15], in [16], in assay [17] and in assay [18] was inactive. Also, the AC50 in assay [10] was 20.7 µM (active) and 15 µM (active).

Consider `O=C(Nc1ccc([N+](=O)[O-])cc1Cl)c1cc(Cl)ccc1O`, for which the compound was called inactive in [1], in [2], in assay [3], in assay [4], in [6] and in [19]. In addition, the result in [9], in assay [11], in [13], in [15], in [16] and in [17] was inactive. The compound was called inactive in [18]. In addition, the AC50 in assay [7] is 947 nM (active); in assay [8], 700 nM (active); in assay [10], 0.426 µM (active); in assay [12], 1190 nM (active); in assay [14] it was 700 nM (active); in assay [20], 700 nM (active).
